# High-throughput results: PubChem BioAssay, several laboratories
# MEX-5 binding: C. elegans MEX-5 TCR-2 RNA binding activity. Q9XUB2. MEX-5/FITC-TCR2 RNA binding, fluorescence polarization; active compounds read low. activity score (negative = inhibition of binding), % at 10 µM. 300,000 tested, 0.38% active. AID 1832;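 active = inhibition past about -25% in most replicates, and total fluorescence under double the plate's negative control median, limit read from the data; inconclusive = replicates evenly split on the limit, or fluorescence at least double controls; inactive = too little inhibition in most replicates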;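 note: 0% = DMSO and -100% = 5 µM competing unlabeled TCR2 RNA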
# Target sequence (Q9XUB2 whole entry, looked up): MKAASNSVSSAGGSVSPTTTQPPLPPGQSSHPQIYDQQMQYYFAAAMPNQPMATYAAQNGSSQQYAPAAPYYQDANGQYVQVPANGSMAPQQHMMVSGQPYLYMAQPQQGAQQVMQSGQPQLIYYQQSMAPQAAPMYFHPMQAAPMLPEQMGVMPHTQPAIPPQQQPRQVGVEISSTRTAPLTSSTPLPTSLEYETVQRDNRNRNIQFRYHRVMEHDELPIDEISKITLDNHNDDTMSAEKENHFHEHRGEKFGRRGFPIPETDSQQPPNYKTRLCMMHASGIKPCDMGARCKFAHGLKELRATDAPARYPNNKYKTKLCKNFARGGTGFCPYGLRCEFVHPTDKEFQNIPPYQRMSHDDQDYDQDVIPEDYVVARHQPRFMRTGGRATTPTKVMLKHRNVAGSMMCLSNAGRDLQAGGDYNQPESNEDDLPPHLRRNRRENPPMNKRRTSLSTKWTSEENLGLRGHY
# BCLXL inh: inhibitors of human Bcl-xL; inhibition, % at 10.9 µM; GST-Bcl-xL / FITC-Bim BH3 peptide fluorescence polarization; 320,000 tested, 0.7% active;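 active = inhibition above the mean of all tested compounds plus 3 SD, cutoff set per campaign, cut at about 30% in these data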;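 note: 0% = DMSO wells and 100% = unlabeled Bim-BH3 peptide competitor; inhibitors lower millipolarization by displacing the labeled peptide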
# EBV gp42 inh: inhibitors of Epstein-Barr virus glycoprotein 42 | Q1HVG2 | Fluorescence polarization binding assay, mP read-out | inhibition, % (tested at 21.74 µM) | 220,000 tested, 0.42% active | AID 1085; in the data active = inhibition above about 50%
# MCL1 BIM primary: disrupts human MCL1 binding to BIM-BH3 peptide; Q07820; GST-MCL1 / FITC-Bim-BH3 fluorescence polarization; inhibition, % at 10.9 µM; 320,000 tested, 0.68% active; AID 2057;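 active = inhibition above the mean inhibition of all tested compounds plus 3 SD, set per campaign, cut at about 40% in these data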;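 note: 0% = DMSO wells and 100% = unlabeled Bim-BH3 peptide control; higher means more loss of mP so more displacement of Bim peptide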
# GLD-1 TGE inh: GLD-1-TGE RNA interaction inhibition (C. elegans); Q17339; purified GLD-1 + fluorescein TGE RNA, fluorescence polarization; inhibition, % at 5.96 µM; 320,000 tested, 0.44% active; AID 2280;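 active = percent inhibition above a per-plate cutoff, the plate mean of test compounds plus 3 SD, cut at about 30% in these data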;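 note: 0% = DMSO wells with GLD-1 and probe and 100% = wells lacking GLD-1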
# eLon inh: inhibitors of E. coli Lon protease | P0A9M0 | purified E. coli Lon protease, fluorescence polarization | inhibition, % at 7.94 µM | 360,000 tested, 0.42% active | AID 602123; in the data active = inhibition above about 13%, passing the limit was not always enough;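 note: 0% = enzyme with probe and DMSO and 100% = no enzyme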
# BCLXL inh confirm: counter-screen for MCL1 inhibitors: confirmation of human Bcl-xL inhibitors; AID 2166; shares compounds with MCL1 BIM primary; inhibition, % at 10.9 µM; 1,700 tested, 54% active; GST-Bcl-xL / FITC-Bim BH3 peptide FP binding;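 active = inhibition above a cutoff equal to the mean inhibition of all tested compounds plus 3 SD, cut at about 30% in these data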;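 note: 0% = DMSO wells and 100% = unlabeled Bim BH3 control peptide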
# MCL1 BIM confirm: confirmation of human MCL1 and BIM-BH3 interaction inhibitors | shares compounds with MCL1 BIM primary | GST-MCL1 / FITC-Bim-BH3 fluorescence polarization | inhibition, % at 10.9 µM | 1,700 tested, 61% active | AID 2168;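 active = inhibition above the average of all tested compounds plus 3 SD, cut at about 40% in these data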;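 note: 0% = DMSO wells and 100% = unlabeled Bim-BH3 control peptide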
# * hit, by the source's call; u = inconclusive; x = no result shown; + = active, no number. Rows were chosen to be rich in hits. Some 1.5% of all compounds tested hit in one or more screens of this group.
SMILES,MEX-5 binding,BCLXL inh,EBV gp42 inh,MCL1 BIM primary,GLD-1 TGE inh,eLon inh,BCLXL inh confirm,MCL1 BIM confirm
Cc1ccc(S(=O)(=O)c2nc(C)oc2NCc2ccccc2)cc1,1,10,-13,40*,11,x,10,57*
O=[N+]([O-])c1nn(-c2ccc3c(c2)OCCO3)n(O)c1=NCc1ccccc1Cl,-1,42*,-7,54*,-2,-7,14,11
O=c1[nH]c(Nc2ccccn2)cc2ccccc12,-9,12,x,8,8,-10,x,x
COC(=O)CCC(=O)OC1(C)C(=O)C=C2C=C3CCCN3C=C2C1=O (stereo not given),-6,22,11,48*,12,-2,33*,32
Cc1noc(/C=C/N(C)C)c1S(=O)(=O)N1CCCC(C(=O)N2CCCCC2)C1 (stereo not given),-1,72*,-19,66*,32*,-5,17,8
CCCOc1ccc(/C(CC)=N/NC(=O)C2(C)CC2(Br)Br)cc1 (stereo not given),-2,97*,-20,112*,112*,5,7,0
CCCc1nnc(NC(=O)CCC(=O)N2CCN(C3CCCC3)CC2)s1,1,3,x,6,-1,0,x,x
CCn1c(/C=C/c2cc[n+](C)cc2)nc2ccccc21,-3,74*,x,75*,20,11,65*,65*
Clc1ccc(-c2cn3nc4c(nc3n2)CCCC4)cc1,1,104*,-13,106*,81*,6,77*,89*
CC1(OC(=O)C2CCCC2)C(=O)C=C2C=C(c3ccsc3)N(CCc3ccccn3)C=C2C1=O (stereo not given),-7,48*,9,56*,37*,19*,13,18
C=CCn1c(C)cc(C(=O)CSc2n[nH]c(N)n2)c1C,-1,-1,1,47*,-3,0,13,3
CCn1nc(C)c(/C=C2\CCCC3=C2OC(N)=C(C#N)C3c2c(C)nn(CC)c2C)c1C (stereo not given),u,76*,39,72*,53*,x,70*,85*
CSc1ccc(Cl)c(C(=O)OCC(=O)Nc2ccccc2OC(F)F)c1,1,3,-15,-1,6,-7,x,x
CCCCC1=CC2=CC(=O)C(C)(OC(=O)CCC(=O)OC)C(=O)C2=CO1 (stereo not given),-27*,42*,x,62*,54*,x,16,51*
CCCC(=O)Nc1nnc(C2CCCO2)s1 (stereo not given),-2,-1,-2,1,-4,-5,x,x
CC(=O)C(Sc1nc(NC(C)(C)C)nc(N(C)C)n1)C(C)=O,0,7,-7,193*,2,-8,7,-1
Oc1[nH]c2ccc(Br)cc2c1N=NC(=S)N1CCOCC1,-5,-7,-14,2,2,2,x,x
Cc1cc(C(=O)O)ccc1-n1c(C)ccc1C,-88*,47*,-10,98*,26,x,89*,141*
O=C(C1=C(O)C(=O)N(c2ncccn2)C1c1ccc(Cl)cc1)c1ccco1 (stereo not given),-3,4,-12,7,4,-6,x,x
CCN(CC)CCNC(=O)c1cc2ccccc2nc1Cl,0,-2,-29,1,8,1,x,x
COC1CCN(Cc2c(C(=O)N3CCN(C4CCCCC4)CC3)nc3ccccn23)CC1,-4,43*,x,49*,25,8,16,15
COc1ccc(CCN2C(=O)CC(N3CCOCC3)C2=O)cc1 (stereo not given),1,2,-19,3,-4,-6,x,x
Cc1cc(C)n2nc(SCC(=O)c3cccs3)nc2n1,0,8,-12,-1,4,1,x,x
N#Cc1cc(Oc2cccc3cccnc23)c(-n2nnc3ccccc32)cc1C#N,-3,143*,12,139*,44*,13,17,25
O=C(O)c1[nH]c2ccccc2c1C(c1ccccc1)c1c(C(=O)O)[nH]c2ccccc12,-4,7,x,11,6,-6,x,x
SMILES,MEX-5 binding,BCLXL inh,EBV gp42 inh,MCL1 BIM primary,GLD-1 TGE inh,eLon inh,BCLXL inh confirm,MCL1 BIM confirm
C[C@@H]1O[C@@H](OC[C@@H]2O[C@H](Oc3c(-c4ccc(O)cc4)oc4cc(O)cc(O)c4c3=O)[C@@H](O)[C@H](O)[C@H]2O)[C@H](O)[C@H](O)[C@H]1O,x,x,x,x,0,3,x,x
COc1ccc(C(=O)COC(=O)CSCc2c(C)noc2C)cc1OC,0,-5,-6,-3,1,14,x,x
CC(C)[C@H](NC(=O)c1ccc(F)cc1)C(=O)NC1=NCCS1,1,-3,-5,0,5,2,x,x
COC(=O)CCCC1=CC2=CC(=O)C(C)(OC(=O)c3ccc(Cl)nc3)C(=O)C2=CO1 (stereo not given),-35*,55*,x,66*,57*,x,46*,69*
Cc1oc2c(cc(NS(=O)(=O)c3ccc(C(C)C)cc3)c3ccccc32)c1C(=O)O,-22,69*,x,75*,32*,-2,110*,138*
Cc1cc(C)c2nc(-c3ccccn3)cc(C(=O)Nc3ccc(S(=O)(=O)Nc4onc(C)c4C)cc3)c2c1,-2,17,15,41*,6,-2,30*,79*
O=C(CN1C(=O)COc2ccccc21)Nc1ccccc1F,0,7,x,6,6,2,x,x
CC(C)CC(=O)N1CCC(O)(CS(=O)(=O)c2ccc(Cl)c(Cl)c2)CC1,-3,4,-7,0,-4,-10,x,x
O=C(COC(=O)c1sc2cc(F)ccc2c1Cl)Nc1ncc(Cl)cc1Cl,0,5,-28,9,-1,9,x,x
CSc1nc(NCCOCCO)c2sc3nc(-c4ccco4)c4c(c3c2n1)CCC4,1,23,9,69*,-9,-3,23,67*
CCCCNc1c([N+](=O)[O-])ncn1C,0,0,-12,3,-1,-9,x,x
O=c1c2c3c(sc2[nH]c(=S)n1Cc1ccco1)CCC3,1,8,16,48*,-2,6,17,41*
O=c1c2ccccc2oc2cc(C#CC3(O)CCCCC3)ccc12,1,-1,x,-10,-5,3,x,x
CCCCn1c(SCC(=O)Nc2ccc3c(c2)CCC3)nc2ccccc2c1=O,-1,4,-5,0,1,-6,x,x
COc1ccccc1NS(=O)(=O)c1ccc(C)c(C(=O)N2CCCC2)c1,x,1,x,-2,2,-5,x,x
COc1ccc(NC(=O)Nc2cccs2)cn1,-5,x,x,x,x,4,x,x
O=C1NC2(CCCC2)C(=O)N1CCS(=O)(=O)Oc1ccccc1,1,3,2,-3,-1,-3,x,x
Cc1ccc(NS(=O)(=O)c2cc3c4c(cccc4c2)C(=O)NC3=O)cc1,-4,3,-6,2,3,10,x,x
Cc1noc(C)c1S(=O)(=O)N(C)C[C@H]1OCc2cnnn2CCCC(=O)N([C@@H](C)CO)C[C@H]1C,x,x,x,x,x,-7,x,x
